Results on 40 compounds are retold here after PubChem BioAssay (NCATS).

Where “and” joins values, the source holds several entries; their conditions need not be identical. Identical values can stand only once. Records with an inconclusive call do not appear. Entries that show only a call come without a potency. A number with no mark means an inactive call. Calls of active or inactive are those of the source. The call rests on the fitted dose curve; in most records, active means well fitted cell-killing curve with a large enough effect; inconclusive means small, poorly fitted or top-dose-only effect; inactive means flat fitted curve, though single readings scatter.
Potency means the concentration at half of the fitted maximal effect.

The nature of this test: qHTS of pediatric cancer cell lines to identify multiple opportunities for drug repurposing: Primary screen for U-2 OS cells (AID 1347096). Further: nearly all actives have a fitted effect of over 50% in size. The following applies: U-2 OS viability, CellTiter-Glo luminescence, 48 h; series mostly up to 46 µM; activity change, negative = cytotoxic: at the top concentration. From the text:
Drug repurposing or repositioning has been offered as a strategy for drug development in oncology programs. This approach has special potential for childhood cancers and other rare or orphan diseases, where the expected return on new drug development has been a disincentive to pharmaceuticals.
In this project we exploit the poly-pharmacology of drugs to discover new indications via phenotypic screening of a panel of 19 well-characterized cell lines derived from solid tumors seen in children and adolescents. The goal is to identify approved drugs with previously unrecognized anticancer properties that has the potential to reveal new mechanisms and biological processes involved in carcinogenesis or drug resistance. We employed a titration-based paradigm (quantitative high-throughput screening or qHTS), where all compounds were tested at multiple concentrations for their effect on cell viability. Concentration-response curves (CRCs) were derived directly from the primary screen, and both potency and efficacy values were used to identify compounds with robust bioactivity profiles. We screened the NIH Chemical Genomics Center (NCGC) Pharmaceutical Collection (NPC) and Mechanism Interrogation Plate (MIPE) small molecule collections of approved and investigational compounds against these cell lines; and measured metabolically active cells after 48 hours of compound treatment as a proxy for cell viability.
Assay Submitter: Nathalia J. Martinez, National Center for Advancing Translational Sciences, National Institutes of Health, Rockville, MD, USA; email: natalia.martinez@nih.gov
[1] Shen, M et al. Quantitative high-throughput phenotypic screening of pediatric cancer cell lines identifies multiple opportunities for drug repurposing. Oncotarget 2017 Dec 19;9(4):4758-4772. PMID 29435139.
The cells were obtained from University of North Carolina (UNC), Pediatric Preclinical Testing Program (PPT), and Coriell Institute (CI).
qHTS cell viability assay:
Cells were assayed in growth media at a density of 500-1,000 cells/well. Five microliters of cells were dispensed into 1,536-well, white, solid-bottom, TC-treated plates (Greiner Bio One) using a multidrop dispenser and incubated at 37 degrees C, 5% CO2, under a humidified atmosphere for 5 hours. Twenty-three nanoliters of compounds and controls (neutral control DMSO or positive control bortezomib at final concentration of 2.3 µM) were subsequently transferred by Kalypsys pintool. For primary screens, the MIPE collection was tested at 11-point dilutions (final concentrations range from 0.78 nM to 46 µM) and the NPC collection at 8-point dilutions (final concentrations range from 0.59 nM to 46 µM). Compounds tested in follow-up screens were assayed at 11-point dilutions. Cells were incubated for 48 hours, followed by addition of 3 µL of CellTiter-Glo (Promega). After a 15 min incubation at room temperature, samples were analyzed for luminescence intensity using a ViewLux High-throughput CCD imager equipped with clear filters.
(In qHTS, concentration-response curves come from the screen itself.)
Turning to `CC1=C(C(=O)O)N2C(=O)[C@@H](NC(=O)C(N)c3ccccc3)[C@H]2SC1` (stereo not given in full), the “activity change, negative = cytotoxic” value was 6.82%. As to `C[C@@H]1CN(c2c(F)c(N)c3c(=O)c(C(=O)O)cn(C4CC4)c3c2F)C[C@H](C)N1`, the Potency entry was “inactive”.

Consider `CN1CCCC(n2nc(Cc3ccc(Cl)cc3)c3ccccc3c2=O)CC1` (stereo not given), for which the Potency was 9.35 µM (active). As to `COc1cccc(N(C)C(=S)Oc2ccc3c(c2)CCCC3)n1`, the Potency entry was “inactive”. In the case of `CCC(C)(C)c1ccc(CC(C)CN2C[C@@H](C)O[C@@H](C)C2)cc1` (stereo not given in full), the Potency result was “inactive”.

Take `COc1ccccc1OCC(O)COC(N)=O` (stereo not given): the Potency result is “inactive”. As for `COc1ccc(-c2ccc3cc(C(=O)O)ccc3c2)cc1C12CC3CC(CC(C3)C1)C2`, the Potency result was “inactive”.

`CC(C)OC(=O)C(C(=O)OC(C)C)=C1SC=CS1`: the Potency result is “inactive”.

As to `C[C@]12C=CC(=O)C=C1CC[C@@H]1[C@@H]2C(=O)C[C@@]2(C)[C@H]1CC[C@]2(O)C(=O)CO`, the Potency entry was “inactive”.

Consider `CCOC(=O)[C@H](CCc1ccccc1)N[C@H]1CCc2ccccc2N(CC(=O)O)C1=O`, for which the “activity change, negative = cytotoxic” value was -11.3%. Turning to `CCOC(=O)c1ccc(C#Cc2ccc3c(c2)C(C)(C)CCS3)nc1`, the Potency result is “inactive”. Still for that read-out and setting: in the case of `CC(C)C1CCC(C(=O)N[C@H](Cc2ccccc2)C(=O)O)CC1` (stereo not given in full) it was “inactive”; in that of `Cc1cccc(N(C)C(=S)Oc2ccc3ccccc3c2)c1`, “inactive”; in that of `COCCCOc1cc(C[C@@H](C[C@H](N)[C@@H](O)C[C@H](C(=O)NCC(C)(C)C(N)=O)C(C)C)C(C)C)ccc1OC`, “inactive”.

Regarding `CC(=O)CC(c1ccccc1)c1c(O)c2ccccc2oc1=O` (stereo not given), the Potency entry was “inactive”. As for `CCc1cc(C(N)=S)ccn1`, the Potency entry is “inactive”.

`CCN(CC)CC#CCOC(=O)C(O)(c1ccccc1)C1CCCCC1` (stereo not given): the “activity change, negative = cytotoxic” value is 13.4%. On to `Cn1nnc2c(C(N)=O)ncn2c1=O`, for which the Potency entry is “inactive”.

In the case of `CC(C(=O)O)c1ccc2c(c1)CC(=O)c1ccccc1S2` (stereo not given), the Potency result is “inactive”. As for `O=C(O)C1CCCN(CCC=C(c2ccccc2)c2ccccc2)C1` (stereo not given), the “activity change, negative = cytotoxic” value is 9.08%. Turning to `CCn1cc(C(=O)O)c(=O)c2cc(F)c(N3CCNCC3)cc21`, the Potency entry was “inactive”.

`O=C(N[C@H](CO)[C@H](O)c1ccc([N+](=O)[O-])cc1)C(Cl)Cl`: the Potency entry was “inactive”. The same measure, in the same setting: the same measure for `CN(CCOc1ccc(CC2SC(=O)NC2=O)cc1)c1ccccn1` (stereo not given): “inactive”. For `CCN(CC)CCn1c(=O)c(Cc2ccc(OC)cc2)nc2ccccc21`, the “activity change, negative = cytotoxic” value is 7.18%. For `CN(C)CCc1c[nH]c2ccc(CS(=O)(=O)N3CCCC3)cc12`, the Potency result is “inactive”. Still for that read-out and setting: the same measure for `CO[C@@H]1[C@@H](OC(N)=O)[C@@H](O)[C@H](Oc2ccc3c(O)c(NC(=O)c4ccc(O)c(CC=C(C)C)c4)c(=O)oc3c2C)OC1(C)C`: “inactive”; for `CN1CCN(c2c(F)cc3c(=O)c(C(=O)O)cn4c3c2OCN4C)CC1`: “inactive”.

Consider `O=C(NCC1CN(c2ccc(N3CCOCC3=O)cc2)C(=O)O1)c1ccc(Cl)s1` (stereo not given), for which the Potency entry is “inactive”.

Take `Nc1nc(=S)c2[nH]cnc2[nH]1`: the Potency was 1.68 µM (active) and 2.35 µM (active). In the case of `CC(=O)[C@H]1CC[C@H]2[C@@H]3CCC4=CC(=O)CC[C@]4(C)[C@H]3CC[C@]12C`, the “activity change, negative = cytotoxic” value is 13.6%. As for `O=S(=O)(O)CCS`, the Potency entry is “inactive”.

`CC1=NN(c2ccccc2)C(=O)C1`: the Potency result was “inactive”. For the compound `Cc1onc(-c2ccccc2Cl)c1C(=O)N[C@@H]1C(=O)N2[C@@H]1SC(C)(C)[C@@H]2C(=O)O`, the Potency result was “inactive”. Still for that read-out and setting: the same measure for `O=NN(CCCl)C(=O)NC1CCCCC1`: “inactive”; for `COc1cnc(NS(=O)(=O)c2ccc(N)cc2)nc1`: “inactive”. On the same count and under the same terms, in the case of `CCOc1cc(N)c(Cl)cc1C(=O)NCC1CN(Cc2ccc(F)cc2)CCO1` (stereo not given) it was “inactive”. Same read-out and setting: in the case of `CNS(=O)(=O)Cc1ccc2[nH]cc(CCN(C)C)c2c1` it was “inactive”; in that of `Cc1noc(NS(=O)(=O)c2ccc(N)cc2)c1C`, “inactive”; in that of `NNC(=O)c1ccncc1`, “inactive”.

`COc1cc([C@@H]2c3cc4c(cc3[C@H](O)[C@H]3COC(=O)[C@H]23)OCO4)cc(OC)c1OC`: the “activity change, negative = cytotoxic” value is -22%.
